The campaign covered roughly 66,000 compounds. About 960 (1.5%) showed an effect of 50% or more. Shown is part of a subset that was picked to be rich in strong results.
Tested on: Trypanosoma brucei
Assay: Trypanosoma brucei 72 hour study
Type: functional, organism-based
Design: scale not given: in the data most compounds retested in dose-response had high values

Cc1nc[nH]c1CN1CCN(C(=O)CN2CCCC2)[C@H]2CS(=O)(=O)C[C@H]21
Percent Effect (30 µM, 30.03 µM): 8.106%

CN(C)CCCNC(=O)c1cnc(Cc2ccc(F)cc2)s1
Percent Effect (30 µM, 30.03 µM): 52.82%

CC[C@H](C)[C@H](N)C(=O)N1CC(=O)c2sc(Nc3ccc(F)cc3)nc2C1
Percent Effect (30.3 µM, […]): 54.3%

COc1cccc(-c2cc(NCC(=O)O)nc3[nH]ccc23)n1
Percent Effect (30.3 µM, […]): -16.38%

Cc1csc2c(N3CCNC(C(=O)Nc4ccc(F)cc4)C3)ncnc12 (centres undefined)
Percent Effect (30 µM, 30.03 µM): 72.13%

CC(Nc1ccc(C#N)cc1F)c1cccc(S(N)(=O)=O)c1 (centres undefined)
Percent Effect (30 µM, 30.03 µM): 35.16%

Cc1cc(-c2cnc(NCc3cccnc3)nc2C(C)C)on1
Percent Effect (30 µM, 30.03 µM): 23.42%

CNc1cccc(CC2COCCN(C(=O)c3cccnc3)C2)n1 (centres undefined)
Percent Effect (30.3 µM, […]): 5.622%

O=C(Nc1nccs1)c1csc(NC2CCCC2)n1
Percent Effect (30 µM, 30.03 µM): 93.86%

N#Cc1cn(C2CC2)c(=O)n(Cc2ncc(-c3cccs3)o2)c1=O
Percent Effect (30.3 µM, […]): 55.83%

Cc1cccc(CNCC2COC3(CCCC3)O2)c1C (centres undefined)
Percent Effect (30 µM, 30.03 µM): -15.5%

Cc1ccoc1-c1nnc(CNC2CCCN(c3cccnn3)C2)o1 (centres undefined)
Percent Effect (30.3 µM, […]): 3.988%

CC(C)CN(Cc1nc2c(cnn2C)c(=O)[nH]1)CC(C)C
Percent Effect (30.3 µM, […]): 3.745%

CCN(CC)c1ccc(CNC(=O)N2CCC(C#N)CC2)cc1
Percent Effect (30 µM, 30.03 µM): 36.77%

CCn1ccnc1CN1CCCC(CO)(Cc2cccc(Cl)c2)C1 (centres undefined)
Percent Effect (30 µM, 30.03 µM): 109.3%

Cc1ccc(N2CCC(c3cc(Cc4ccccc4)n[nH]3)CC2)nn1
Percent Effect (30.3 µM, […]): -45.15%

Cc1cnc(N2CCC3(CCN(CC4CCCC4)C3=O)CC2)nc1.O=C(O)C(F)(F)F
Percent Effect (30.3 µM, […]): -22.16%

COc1ccc(C2(NCc3c(C)nc4c(C)cccn34)CCCC2)cc1.O=C(O)CC(O)(CC(=O)O)C(=O)O
Percent Effect (30.3 µM, […]): -8.607%

Cc1c(-c2cc(C(F)(F)F)nc(N3CCC(N)CC3)n2)cnn1C
Percent Effect (30.3 µM, […]): 47.45%

Cc1cc(C2NC(=O)CN2Cc2ccc(Br)cc2)cc(C)c1O (centres undefined)
Percent Effect (30 µM, 30.03 µM): 94.42%

Cc1nc(CN2C(=O)C[C@@H]3[C@@H]2CCN3S(C)(=O)=O)cs1
Percent Effect (30 µM, 30.03 µM): -13.69%

COC(=O)CN1CC(c2nc(Cc3ccccc3)no2)C1.O=C(O)C(=O)O
Percent Effect (30 µM, 30.03 µM): 101%

CNC(=O)N1CCC2(CC1)c1ncc(C)n1CCN2C.O=C(O)C(F)(F)F.O=C(O)C(F)(F)F
Percent Effect (30.3 µM, […]): 11.26%

O=C(O)C(F)(F)F.O=C([C@@H]1C[C@@H]2CCN(C3CCOCC3)C[C@@H]2O1)N1CCCC1
Percent Effect (30.3 µM, […]): -37.65%

COc1cccc(CNC2CCc3ccc(C)cc32)n1 (centres undefined)
Percent Effect (30 µM, 30.03 µM): 102.5%

O=C(O)C(F)(F)F.O=C(c1ccsc1)N1CCC2(CCN(Cc3ccccn3)C2=O)C1 (centres undefined)
Percent Effect (30 µM, 30.03 µM): -3.251%

CCCOCCCNc1nccc(-c2cn(C)nc2C)n1
Percent Effect (30 µM, 30.03 µM): 60.81%

COCCNC(=O)[C@H]1CN(Cc2csc(C)n2)C[C@H]2OCC[C@@H]12.O=C(O)C(F)(F)F.O=C(O)C(F)(F)F
Percent Effect (30 µM, 30.03 µM): -11.19%

Cc1cc2nc(C(C)C)cc(NCCNc3ncccc3C)n2n1
Percent Effect (30 µM, 30.03 µM): -45.75%

CN(C)C(=O)N1CC2(CCNCC2)c2cc(Cl)ccc21.Cl
Percent Effect (30.3 µM, […]): -10.23%

CC1CN(C)c2ccccc2CN1CCn1cncn1 (centres undefined)
Percent Effect (30 µM, 30.03 µM): -41.9%

CN(C)C(=O)c1cnc2n1CCN(Cc1ccccc1)C2.O=C(O)C(F)(F)F
Percent Effect (30 µM, 30.03 µM): -11.93%

Cc1nsc(C(=O)NCCCc2ccccc2)n1
Percent Effect (30 µM, 30.03 µM): -6.915%

CN(CCN1CCOCC1)C(=O)CCc1cccc(Cl)c1
Percent Effect (30 µM, 30.03 µM): 2.26%

Brc1cccnc1OC1CCNCC1.Cl
Percent Effect (30 µM, 30.03 µM): -18.95%

COCCC(=O)N[C@H]1CC[C@H](Nc2nccc(-c3ccncc3)n2)C1
Percent Effect (30 µM, 30.03 µM): -1.414%

CN(Cc1ccco1)C[C@H]1OC[C@@H]2CN(c3ncc(F)cn3)CC[C@@H]21.O=C(O)C(F)(F)F.O=C(O)C(F)(F)F
Percent Effect (30.3 µM, […]): -14.08%

Cc1ccc(N2CCc3c(CN(C)Cc4ccco4)cncc3C2)nn1.Cl.Cl
Percent Effect (30.3 µM, […]): -4.486%

Cl.Cl.O=C(NCc1cncc2c1CCN(C1CCOC1)C2)c1ccco1 (centres undefined)
Percent Effect (30.3 µM, […]): -14.18%

Cn1cc(CN2CCCC(CCc3ccccc3C(F)(F)F)C2)cn1 (centres undefined)
Percent Effect (30 µM, 30.03 µM): -18.52%

CN(c1ccc(C(=O)NCCCN2CCCCC2)c(Cl)c1)S(C)(=O)=O
Percent Effect (30 µM, 30.03 µM): -14.39%

COC1CN(C(=O)CC(C)(C)C)CCC(=O)N(C)c2ccccc21 (centres undefined)
Percent Effect (30.3 µM, […]): -11.06%

Cc1ccoc1C(=O)N1C[C@H]2CCC[C@@]2(COCc2ccncc2)C1.O=C(O)C(F)(F)F
Percent Effect (30 µM, 30.03 µM): 58.51%

O=c1[nH][nH]cc1-c1ccnc(NCCc2cccc(O)c2)n1
Percent Effect (30.3 µM, […]): -16.62%

Fc1ccccc1C1NCCc2cc3c(cc21)OCCO3 (centres undefined)
Percent Effect (30.3 µM, […]): 18.61%

O=C(c1cc2ccccc2[nH]1)N1CCC(Nc2cccnn2)CC1
Percent Effect (30.3 µM, […]): -25.8%

Cc1cnc(N2CCc3c(CN(C)Cc4ccco4)cncc3C2)nc1
Percent Effect (30.3 µM, […]): 5.943%

COCC1CN(Cc2ccoc2)Cc2nn(C)cc21.O=C(O)C(F)(F)F (centres undefined)
Percent Effect (30 µM, 30.03 µM): 26.18%

CCOc1ccc([C@@H]2N[C@H](c3nccs3)Cc3ccsc32)cc1OC
Percent Effect (30.3 µM, […]): 10.72%

Cc1cccc(CN2C(=O)CCC23CCN(C(=O)NC(C)C)CC3)n1.O=C(O)C(F)(F)F
Percent Effect (30.3 µM, […]): -47.32%

Cc1cccc(N2CCC3(CCCN(C(=O)c4cccnc4)C3)CC2)n1.O=C(O)C(F)(F)F.O=C(O)C(F)(F)F
Percent Effect (30 µM, 30.03 µM): -24.82%

Cc1cncc(NC(=O)c2ccc(CN3CC[C@H](O)C3)cc2)c1
Percent Effect (30.3 µM, […]): -21.22%

CCN1CCC2(C1)CN(S(=O)(=O)c1cn(C)cn1)C2.O=C(O)C(F)(F)F.O=C(O)C(F)(F)F
Percent Effect (30.3 µM, […]): -6.671%

COc1cc(OC)cc(C2NC(=O)CN2Cc2ccc(Br)cc2)c1 (centres undefined)
Percent Effect (30 µM, 30.03 µM): -25.05%

CCc1[nH]c2c(CNc3nccc(N)n3)cc(F)cc2c1C
Percent Effect (30 µM, 30.03 µM): 24.46%

Cc1ccc2c(n1)N(CCN(C)C)CCN(C(=O)c1ccc[nH]1)C2.O=C(O)C(F)(F)F.O=C(O)C(F)(F)F
Percent Effect (30 µM, 30.03 µM): 4.99%

Cc1nc(C2(O)CCCNCC2)sc1CCOc1ccccc1F.Cl (centres undefined)
Percent Effect (30.3 µM, […]): 74.4%

O=C(O)C(F)(F)F.O=C(O)C(F)(F)F.O=C(O)C(F)(F)F.OCCN1CCC2(CC1)CC(NCc1ccccn1)c1ccccc1O2 (centres undefined)
Percent Effect (30 µM, 30.03 µM): -31.61%

Cc1cnc2c(c1NCc1ccc3c(c1)OCO3)c(=O)n(C)c(=O)n2C
Percent Effect (30 µM, 30.03 µM): -27.04%

O=C(O)C(F)(F)F.O=C(c1ccccc1)N1C[C@H]2CCC[C@@]2(COCc2ccncc2)C1
Percent Effect (30 µM, 30.03 µM): -75.85%

O=C(Cc1ccsc1)NCC1OCCc2cn(CC3CC3)nc21 (centres undefined)
Percent Effect (30 µM, 30.03 µM): 10.27%

O=C(Cc1cccc(F)c1F)NC1COc2ccccc2C1=O (centres undefined)
Percent Effect (30.3 µM, […]): -49.3%

COCCOc1ccccc1CNCC1COC2(CCCC2)O1 (centres undefined)
Percent Effect (30 µM, 30.03 µM): 102%

CC1(C)CC(N(Cc2ccccc2)Cc2c[nH]cn2)CC(C)(C)N1.O=C(O)CC(O)(CC(=O)O)C(=O)O
Percent Effect (30.3 µM, […]): 9.903%

CN(C)CCn1ccc2cc(NC(=O)NCc3ncnn3C)ccc21
Percent Effect (30.3 µM, […]): -3.411%

COCCNC(=O)c1nc(-c2ccc3cc[nH]c3c2)no1
Percent Effect (30 µM, 30.03 µM): -23.6%

CO[C@H]1CN(C(=O)OC(C)(C)C)CC1NCc1cccn1C (some centres undefined)
Percent Effect (30 µM, 30.03 µM): -31.18%

CO[C@H]1CCN(c2ccc(C)nn2)[C@H]1Cc1cnn(C)c1
Percent Effect (30 µM, 30.03 µM): 12.56%

COC1COC2(CCN(Cc3ccccc3C)CC2)C1.O=C(O)C(F)(F)F (centres undefined)
Percent Effect (30 µM, 30.03 µM): -3.278%

Cc1nc(C)c(COc2ccc(S(=O)(=O)N(C)C)cc2)s1
Percent Effect (30 µM, 30.03 µM): -44.61%

COc1cccc(N2Cc3nc(=O)n(C(C)C)n3C2=O)c1
Percent Effect (30 µM, 30.03 µM): -40.88%

Cn1nc(C(=O)NCc2cccnc2)c2c1CCS(=O)(=O)C2
Percent Effect (30.3 µM, […]): -19.1%

Cc1cc(C(=O)NCc2cc(C)oc2C)no1
Percent Effect (30 µM, 30.03 µM): -30.84%

Cc1ccc(NC(=O)c2cc(S(=O)(=O)N3CCCCC3)c[nH]2)cc1F
Percent Effect (30 µM, 30.03 µM): -33.42%

CNCc1ccc([C@@H]2CN(C(C)=O)C[C@H]2C(N)=O)cc1.Cl
Percent Effect (30.3 µM, […]): -4.211%

CCN1CCC(NC(=O)c2ccc(F)cc2I)CC1
Percent Effect (30 µM, 30.03 µM): 29.33%

COC1CCN(C(=O)Cc2csc(-c3ccccc3)n2)CC1
Percent Effect (30.3 µM, […]): 99.67%

CN(Cc1ccncc1)C1COC2(CCN(Cc3ccsc3)CC2)C1.O=C(O)C(F)(F)F.O=C(O)C(F)(F)F.O=C(O)C(F)(F)F (centres undefined)
Percent Effect (30 µM, 30.03 µM): 11.15%

CN(C)S(=O)(=O)c1ccc(-c2nc(C#N)c(NC3CC3)o2)o1
Percent Effect (30 µM, 30.03 µM): -26.91%

COc1c(C)cnc(CN(C)C2CCOC3(CCOCC3)C2)c1C (centres undefined)
Percent Effect (30 µM, 30.03 µM): -25.65%

O=C(Cn1c(=O)oc2ccccc21)NCC1(O)CCc2ccccc2C1 (centres undefined)
Percent Effect (30 µM, 30.03 µM): -11.94%

CCN(Cc1ccc(C(C)=O)cc1)CC1CCOCC1
Percent Effect (30 µM, 30.03 µM): 98.5%

COCCNC(=O)c1cc2c(s1)CCN2C(=O)c1ccccc1
Percent Effect (30 µM, 30.03 µM): 61.44%

Cc1ccc2nc(-c3nc4c([nH]3)CCCNC4=O)cn2c1
Percent Effect (30 µM, 30.03 µM): 99.29%

CCCc1cc(C(=O)N2C[C@H]3CC=C(C)C[C@H]3C2)ccn1
Percent Effect (30.3 µM, […]): 56.41%

CCNC(=O)N1CC(c2nc(Cc3ccccc3)no2)C1
Percent Effect (30.3 µM, […]): 0.6321%

COC(=O)CCNC(=O)c1cnc(Cc2ccc(F)cc2)s1
Percent Effect (30 µM, 30.03 µM): 3.867%

COc1cccc(CN2CCCC2c2ccc[nH]2)c1 (centres undefined)
Percent Effect (30 µM, 30.03 µM): 1.101%

COc1cc([C@@H]2N[C@H](c3nccs3)Cc3ccsc32)cc(OC)c1OC
Percent Effect (30.3 µM, […]): -6.656%

CCN1CCC(NC(=O)CN2CCc3c(ncn3C3CC3)C2)CC1
Percent Effect (10 µM): -42.18%

Cc1cnc(C(=O)N2CCC3(CCN(Cc4ccccn4)C3=O)C2)cn1.O=C(O)C(F)(F)F (centres undefined)
Percent Effect (30 µM, 30.03 µM): -17.07%

COC[C@H]1CCCN1c1nccc(-c2cnn(-c3ccccc3C)c2)n1
Percent Effect (30.3 µM, […]): 99.85%

Cc1ccccc1-n1cc(-c2ccnc(N3CCCC(CN)C3)n2)cn1 (centres undefined)
Percent Effect (30.3 µM, […]): 46.15%

Cc1ccccc1-n1cc(-c2ccnc(N3CCCC(O)C3)n2)cn1 (centres undefined)
Percent Effect (30.3 µM, […]): 12.09%

Source: ChEMBL document CHEMBL3988442, “University of Dundee, Small-Polar-MMV Screening Library” (2021)
